From the supplement of paper PMC11001985 come the findings set out here.

Chain of UniProt P06756 (P06756 whole entry): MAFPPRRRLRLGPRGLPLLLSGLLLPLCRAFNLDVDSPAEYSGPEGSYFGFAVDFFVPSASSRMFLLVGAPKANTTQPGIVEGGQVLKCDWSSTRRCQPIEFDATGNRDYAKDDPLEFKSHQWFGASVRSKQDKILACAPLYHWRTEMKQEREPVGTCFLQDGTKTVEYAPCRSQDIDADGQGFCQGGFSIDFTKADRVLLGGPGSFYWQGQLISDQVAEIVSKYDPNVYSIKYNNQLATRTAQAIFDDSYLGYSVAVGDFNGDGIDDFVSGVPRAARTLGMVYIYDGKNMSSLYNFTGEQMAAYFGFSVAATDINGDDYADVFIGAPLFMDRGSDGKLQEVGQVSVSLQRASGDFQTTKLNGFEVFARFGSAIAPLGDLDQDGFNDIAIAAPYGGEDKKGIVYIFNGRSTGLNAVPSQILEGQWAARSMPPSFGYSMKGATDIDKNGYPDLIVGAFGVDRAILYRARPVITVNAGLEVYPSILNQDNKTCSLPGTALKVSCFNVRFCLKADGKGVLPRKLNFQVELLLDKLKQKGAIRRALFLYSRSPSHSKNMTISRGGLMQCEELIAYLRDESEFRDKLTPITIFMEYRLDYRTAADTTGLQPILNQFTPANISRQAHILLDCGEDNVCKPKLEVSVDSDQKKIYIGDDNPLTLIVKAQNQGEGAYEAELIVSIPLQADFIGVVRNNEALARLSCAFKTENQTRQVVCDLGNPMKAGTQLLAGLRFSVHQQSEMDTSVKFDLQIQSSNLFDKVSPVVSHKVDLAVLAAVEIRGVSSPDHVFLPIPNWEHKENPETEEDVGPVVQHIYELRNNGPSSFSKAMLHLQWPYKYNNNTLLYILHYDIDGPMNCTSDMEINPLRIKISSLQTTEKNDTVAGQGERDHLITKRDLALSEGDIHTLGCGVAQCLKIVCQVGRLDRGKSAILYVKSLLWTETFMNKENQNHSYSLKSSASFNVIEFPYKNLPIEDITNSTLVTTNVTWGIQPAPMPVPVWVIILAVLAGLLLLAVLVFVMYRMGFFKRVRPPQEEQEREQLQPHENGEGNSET
Chain of UniProt P21333 (P21333 whole entry): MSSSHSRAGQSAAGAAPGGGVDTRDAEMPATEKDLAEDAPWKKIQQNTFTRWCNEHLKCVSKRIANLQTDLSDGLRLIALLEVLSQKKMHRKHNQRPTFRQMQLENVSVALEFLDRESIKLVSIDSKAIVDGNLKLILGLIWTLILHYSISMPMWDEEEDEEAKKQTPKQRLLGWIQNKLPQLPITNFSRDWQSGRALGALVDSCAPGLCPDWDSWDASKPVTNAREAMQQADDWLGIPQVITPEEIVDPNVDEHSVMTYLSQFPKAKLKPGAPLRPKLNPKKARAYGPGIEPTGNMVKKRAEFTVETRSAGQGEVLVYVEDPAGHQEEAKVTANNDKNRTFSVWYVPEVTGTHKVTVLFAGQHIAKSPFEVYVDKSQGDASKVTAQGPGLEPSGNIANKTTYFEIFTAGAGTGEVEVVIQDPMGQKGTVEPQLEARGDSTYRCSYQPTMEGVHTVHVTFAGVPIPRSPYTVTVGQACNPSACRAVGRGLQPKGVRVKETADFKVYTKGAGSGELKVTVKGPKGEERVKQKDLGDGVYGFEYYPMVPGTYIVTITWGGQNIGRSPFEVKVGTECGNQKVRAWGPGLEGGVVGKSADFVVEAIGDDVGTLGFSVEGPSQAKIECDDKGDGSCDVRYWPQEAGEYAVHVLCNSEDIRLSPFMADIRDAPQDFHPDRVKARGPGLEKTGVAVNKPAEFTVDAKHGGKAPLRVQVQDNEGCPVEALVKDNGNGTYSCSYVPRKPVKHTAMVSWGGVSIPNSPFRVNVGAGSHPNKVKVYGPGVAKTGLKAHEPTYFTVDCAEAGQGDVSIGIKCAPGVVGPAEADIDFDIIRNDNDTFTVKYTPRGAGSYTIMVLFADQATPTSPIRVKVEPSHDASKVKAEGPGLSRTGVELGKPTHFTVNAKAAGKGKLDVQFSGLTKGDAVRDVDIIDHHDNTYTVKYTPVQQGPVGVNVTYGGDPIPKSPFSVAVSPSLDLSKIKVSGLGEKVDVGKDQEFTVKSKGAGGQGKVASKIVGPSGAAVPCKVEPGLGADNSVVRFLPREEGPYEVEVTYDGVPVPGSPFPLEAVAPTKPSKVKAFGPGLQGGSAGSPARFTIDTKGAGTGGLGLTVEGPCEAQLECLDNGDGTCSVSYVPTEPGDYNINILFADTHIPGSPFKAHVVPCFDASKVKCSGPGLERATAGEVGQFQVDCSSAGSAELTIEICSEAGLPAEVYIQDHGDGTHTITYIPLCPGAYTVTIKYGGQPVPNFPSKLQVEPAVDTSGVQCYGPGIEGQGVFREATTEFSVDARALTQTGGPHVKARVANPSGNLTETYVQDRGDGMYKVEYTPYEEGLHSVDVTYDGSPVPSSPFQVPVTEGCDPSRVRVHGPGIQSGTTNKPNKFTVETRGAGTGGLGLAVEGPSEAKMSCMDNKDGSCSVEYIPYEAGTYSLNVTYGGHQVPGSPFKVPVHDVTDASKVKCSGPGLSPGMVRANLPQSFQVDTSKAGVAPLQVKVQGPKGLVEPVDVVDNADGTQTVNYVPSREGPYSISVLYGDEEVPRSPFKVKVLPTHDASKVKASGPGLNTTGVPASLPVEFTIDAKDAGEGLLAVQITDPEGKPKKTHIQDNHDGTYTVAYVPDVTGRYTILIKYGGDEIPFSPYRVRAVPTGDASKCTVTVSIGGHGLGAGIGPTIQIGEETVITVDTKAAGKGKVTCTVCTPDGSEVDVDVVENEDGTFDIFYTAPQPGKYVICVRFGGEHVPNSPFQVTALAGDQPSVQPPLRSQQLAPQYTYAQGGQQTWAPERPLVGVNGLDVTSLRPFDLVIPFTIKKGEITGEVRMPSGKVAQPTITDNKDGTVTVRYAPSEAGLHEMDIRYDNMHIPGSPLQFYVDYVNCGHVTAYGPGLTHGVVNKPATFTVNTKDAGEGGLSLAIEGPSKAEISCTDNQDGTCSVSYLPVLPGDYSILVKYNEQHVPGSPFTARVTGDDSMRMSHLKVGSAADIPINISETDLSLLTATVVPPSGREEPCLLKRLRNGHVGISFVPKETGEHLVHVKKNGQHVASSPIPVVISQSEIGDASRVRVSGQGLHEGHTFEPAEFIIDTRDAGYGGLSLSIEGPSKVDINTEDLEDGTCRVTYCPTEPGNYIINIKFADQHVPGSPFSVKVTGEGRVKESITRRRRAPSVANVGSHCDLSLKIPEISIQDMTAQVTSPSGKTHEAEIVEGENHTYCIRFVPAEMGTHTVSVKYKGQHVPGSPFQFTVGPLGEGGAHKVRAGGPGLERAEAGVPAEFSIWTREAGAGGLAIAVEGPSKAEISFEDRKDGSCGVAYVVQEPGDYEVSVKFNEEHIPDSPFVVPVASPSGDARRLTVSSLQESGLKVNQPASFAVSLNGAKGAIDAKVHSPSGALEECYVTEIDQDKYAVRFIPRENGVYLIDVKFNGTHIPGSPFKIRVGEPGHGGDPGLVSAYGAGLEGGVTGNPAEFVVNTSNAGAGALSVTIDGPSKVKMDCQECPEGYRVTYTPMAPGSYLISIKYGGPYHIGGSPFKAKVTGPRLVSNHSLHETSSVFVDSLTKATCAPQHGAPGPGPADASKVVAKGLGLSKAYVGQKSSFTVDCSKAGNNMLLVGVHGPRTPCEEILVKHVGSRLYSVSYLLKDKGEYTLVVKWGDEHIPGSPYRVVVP
Chain of UniProt P17844 (P17844 whole entry): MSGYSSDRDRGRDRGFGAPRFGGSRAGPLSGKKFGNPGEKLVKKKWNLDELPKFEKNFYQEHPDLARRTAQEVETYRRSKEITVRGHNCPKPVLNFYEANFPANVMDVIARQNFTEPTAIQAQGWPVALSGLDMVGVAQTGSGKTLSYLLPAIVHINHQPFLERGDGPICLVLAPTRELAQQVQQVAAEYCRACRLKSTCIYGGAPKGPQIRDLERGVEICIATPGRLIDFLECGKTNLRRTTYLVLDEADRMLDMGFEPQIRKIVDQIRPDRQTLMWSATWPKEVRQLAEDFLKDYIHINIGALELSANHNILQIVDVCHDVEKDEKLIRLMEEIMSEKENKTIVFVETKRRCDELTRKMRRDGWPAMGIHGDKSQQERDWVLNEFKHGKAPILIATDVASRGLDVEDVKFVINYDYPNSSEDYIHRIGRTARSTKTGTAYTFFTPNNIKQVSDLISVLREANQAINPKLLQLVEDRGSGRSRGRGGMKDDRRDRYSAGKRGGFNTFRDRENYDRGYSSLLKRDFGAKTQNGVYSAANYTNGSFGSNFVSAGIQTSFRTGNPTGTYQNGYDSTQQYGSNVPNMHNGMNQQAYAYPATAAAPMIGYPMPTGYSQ
Chain of UniProt O43854 (O43854 whole entry): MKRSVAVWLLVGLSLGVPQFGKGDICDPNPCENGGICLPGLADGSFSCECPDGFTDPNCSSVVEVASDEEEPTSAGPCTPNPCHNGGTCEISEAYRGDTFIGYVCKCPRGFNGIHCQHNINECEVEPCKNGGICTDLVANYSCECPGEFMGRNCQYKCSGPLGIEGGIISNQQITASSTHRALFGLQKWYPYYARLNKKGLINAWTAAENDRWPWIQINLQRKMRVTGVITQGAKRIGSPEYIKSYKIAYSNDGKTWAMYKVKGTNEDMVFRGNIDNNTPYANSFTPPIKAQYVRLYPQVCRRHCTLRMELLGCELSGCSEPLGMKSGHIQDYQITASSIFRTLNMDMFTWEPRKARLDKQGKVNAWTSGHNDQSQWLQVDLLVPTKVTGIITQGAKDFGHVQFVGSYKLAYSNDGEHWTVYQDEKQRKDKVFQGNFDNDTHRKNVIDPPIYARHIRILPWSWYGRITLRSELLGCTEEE
Chain of UniProt Q9UHA4 (Q9UHA4 whole entry): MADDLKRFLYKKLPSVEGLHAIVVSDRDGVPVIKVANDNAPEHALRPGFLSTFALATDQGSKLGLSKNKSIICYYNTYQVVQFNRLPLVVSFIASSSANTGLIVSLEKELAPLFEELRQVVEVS

Compound in the test: C#CCNC(=O)CCSSCCC(=O)NCCc1ccc(C=O)c(C=O)c1
The test can be described thus: lysine labeling ratio R10:1 (500 µM / 50 µM probe), SILAC-ABPP in living cells; higher = lower intrinsic lysine reactivity toward the probe, active = 2 or less. The conditions noted are these: HeLa; probe concentrations 500 vs 50 µM. In outline: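 Each lysine carries an R value: the filtered median of MS1 peptide ratios of high probe to low probe, with the median then taken over forward and reverse replicates. These came from living SILAC light and heavy HeLa cells in PBS at room temperature labelled with an alkyne-tagged, disulfide-linked lysine probe at 500 µM or 50 µM, in forward and reverse swaps. The lysates were mixed, clicked to biotin-azide, trypsin-digested, captured on neutravidin, released by DTT, alkylated and run by LC-MS/MS on a TIMS-TOF Pro. The highest value allowed is 20.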
Regarding “CLTC (lysine site: K619) (UniProt Q00610)”, the “lysine labeling ratio R10:1” value was 2.75 (inactive).
As to CLU (lysine site: K62) (UniProt P10909), the “lysine labeling ratio R10:1” value is 1.13 (active).
Turning to “DDX5 (lysine site: K264) (UniProt P17844)”, the “lysine labeling ratio R10:1” value was 7.01 (inactive).
For “RPS27A (lysine site: K113) (UniProt P62979)”, the “lysine labeling ratio R10:1” value was 1.38 (active).
Under “FOLR1 (lysine site: K62) (UniProt P15328)” stands 5.42 (inactive); under UniProt Q9UHA4 (lysine site: K12), 3.79 (inactive); under “FLNA (lysine site: K1491) (UniProt P21333)”, 2.1 (inactive).
For “ITGAV (lysine site: K149) (UniProt P06756)”, the “lysine labeling ratio R10:1” value was 4.46 (inactive).
With “ITGA1 (lysine site: K81) (UniProt P56199)”, the “lysine labeling ratio R10:1” value is 2.7 (inactive).
Then “DYNC1H1 (lysine site: K3621) (UniProt Q14204)”, with 3.03 (inactive).
Regarding “SLC4A7 (lysine site: K890) (UniProt Q9Y6M7)”, the “lysine labeling ratio R10:1” value is 4.29 (inactive).
Then “EDIL3 (lysine site: K431) (UniProt O43854)”, with 1.29 (active); and “FAT4 (lysine site: K2570) (UniProt Q6V0I7)”, with 3.02 (inactive); and “FRAS1 (lysine site: K1628) (UniProt Q86XX4)”, with 3.34 (inactive).
Consider UniProt P62249 (lysine site: K60), for which the “lysine labeling ratio R10:1” value was 4.81 (inactive).
Regarding UniProt P60866 (lysine site: K67), the “lysine labeling ratio R10:1” value is 2 (inactive).
Consider “CD99L2 (lysine site: K86) (UniProt Q8TCZ2)”, for which the “lysine labeling ratio R10:1” value is 3.94 (inactive).
